{"source": "PubChem BioAssay (NCATS)", "key": {"[1]": {"biological_target": "Tumor susceptibility gene 101 protein (Homo sapiens) (UniProt Q99816)", "sequence (Q99816 whole entry, looked up)": "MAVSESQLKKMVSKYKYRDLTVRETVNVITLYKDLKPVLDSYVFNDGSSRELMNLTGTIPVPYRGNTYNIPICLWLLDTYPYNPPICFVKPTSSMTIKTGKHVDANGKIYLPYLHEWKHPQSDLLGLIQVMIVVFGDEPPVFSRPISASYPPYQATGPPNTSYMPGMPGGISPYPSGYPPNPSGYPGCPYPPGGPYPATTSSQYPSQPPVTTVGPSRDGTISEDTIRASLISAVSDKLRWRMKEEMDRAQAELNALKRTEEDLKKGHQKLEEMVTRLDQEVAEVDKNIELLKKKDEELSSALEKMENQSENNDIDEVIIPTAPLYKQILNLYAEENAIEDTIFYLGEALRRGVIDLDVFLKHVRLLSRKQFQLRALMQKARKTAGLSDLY", "experiment": "qHTS Assay for Iinhibitors of HIV-1 Budding by Blocking the Interaction of PTAP/TSG101: Hit Validation (AID 651600; active = well fitted curve in the direction sought with a large enough effect; an effect the other way counts as inactive or inconclusive; also: potency is read from the fitted curve at half-maximal effect; nearly all actives have a fitted effect of over 70% in size)", "how_it_was_run": "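FITC-PTAP peptide (50 nM final) binding to Tsg101 binding domain (10 uM final) was measured by polarization after 20 min at r.t. with compounds, in 10 mM HEPES pH 7.5 buffer with 0.15 M NaCl and 0.01% Tween 20.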"}, "[2]": {"biological_target": "Cytochrome P450 2D6 (Homo sapiens) (UniProt P10635)", "sequence (P10635 whole entry, looked up)": "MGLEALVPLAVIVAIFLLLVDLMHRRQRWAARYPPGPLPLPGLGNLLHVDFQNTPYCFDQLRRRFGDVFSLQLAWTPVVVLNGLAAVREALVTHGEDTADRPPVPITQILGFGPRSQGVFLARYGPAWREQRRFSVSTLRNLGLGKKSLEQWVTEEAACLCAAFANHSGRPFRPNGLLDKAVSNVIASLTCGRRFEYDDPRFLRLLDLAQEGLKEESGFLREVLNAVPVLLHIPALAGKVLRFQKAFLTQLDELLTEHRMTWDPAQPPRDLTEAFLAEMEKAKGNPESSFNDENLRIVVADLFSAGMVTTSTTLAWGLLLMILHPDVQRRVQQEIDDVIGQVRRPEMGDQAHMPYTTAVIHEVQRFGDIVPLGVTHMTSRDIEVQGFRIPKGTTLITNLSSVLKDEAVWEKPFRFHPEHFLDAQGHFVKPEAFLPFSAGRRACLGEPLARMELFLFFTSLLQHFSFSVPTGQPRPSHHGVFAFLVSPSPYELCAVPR", "experiment": "Cytochrome P450 family 2 subfamily D member 6 (CYP2D6) small molecule antagonists: luciferase biochemical (cell-free) qHTS assay (AID 1645840); also: nearly all actives have a fitted effect of over 55% in size; also: potency is read from the fitted curve at half-maximal effect", "how_it_was_run": "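P450-Glo CYP2D6 system: proluciferin substrate converted by enzyme to luciferin, read by luminescence proportional to activity. Enzyme-substrate mix with compound 10 min at room temperature, then NADPH regeneration 1 h before detection reagent.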"}, "[3]": {"biological_target": "Cytochrome P450 2C9 (Homo sapiens) (UniProt P11712)", "sequence (P11712 whole entry, looked up)": "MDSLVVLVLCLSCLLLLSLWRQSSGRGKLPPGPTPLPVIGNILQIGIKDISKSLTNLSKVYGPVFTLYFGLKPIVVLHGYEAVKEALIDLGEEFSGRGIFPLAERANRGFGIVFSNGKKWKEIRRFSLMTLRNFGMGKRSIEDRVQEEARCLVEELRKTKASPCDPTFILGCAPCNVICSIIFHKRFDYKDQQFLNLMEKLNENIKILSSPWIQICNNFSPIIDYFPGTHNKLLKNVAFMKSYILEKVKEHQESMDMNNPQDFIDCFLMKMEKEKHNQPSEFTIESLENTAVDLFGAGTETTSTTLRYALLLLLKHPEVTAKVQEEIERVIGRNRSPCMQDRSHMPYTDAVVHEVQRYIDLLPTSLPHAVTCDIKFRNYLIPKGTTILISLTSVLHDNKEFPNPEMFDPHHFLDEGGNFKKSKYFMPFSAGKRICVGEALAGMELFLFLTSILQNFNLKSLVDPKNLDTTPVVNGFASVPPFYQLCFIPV", "experiment": "Cytochrome P450 family 2 subfamily C member 9 (CYP2C9) small molecule antagonists: luciferase biochemical (cell-free) qHTS assay (AID 1645842); also: nearly all actives have a fitted effect of over 55% in size; also: potency is read from the fitted curve at half-maximal effect", "how_it_was_run": "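P450-Glo CYP2C9 system: proluciferin substrate with enzyme in mix containing 0.4% BSA, 10 min at room temperature, then NADPH regeneration solution added and incubated 1 h at 37C. Detection reagent stopped reaction; luminescence read after 20 min as RLU.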"}, "[4]": {"biological_target": "Rap guanine nucleotide exchange factor 3 (Homo sapiens) (UniProt O95398)", "sequence (O95398 whole entry, looked up)": "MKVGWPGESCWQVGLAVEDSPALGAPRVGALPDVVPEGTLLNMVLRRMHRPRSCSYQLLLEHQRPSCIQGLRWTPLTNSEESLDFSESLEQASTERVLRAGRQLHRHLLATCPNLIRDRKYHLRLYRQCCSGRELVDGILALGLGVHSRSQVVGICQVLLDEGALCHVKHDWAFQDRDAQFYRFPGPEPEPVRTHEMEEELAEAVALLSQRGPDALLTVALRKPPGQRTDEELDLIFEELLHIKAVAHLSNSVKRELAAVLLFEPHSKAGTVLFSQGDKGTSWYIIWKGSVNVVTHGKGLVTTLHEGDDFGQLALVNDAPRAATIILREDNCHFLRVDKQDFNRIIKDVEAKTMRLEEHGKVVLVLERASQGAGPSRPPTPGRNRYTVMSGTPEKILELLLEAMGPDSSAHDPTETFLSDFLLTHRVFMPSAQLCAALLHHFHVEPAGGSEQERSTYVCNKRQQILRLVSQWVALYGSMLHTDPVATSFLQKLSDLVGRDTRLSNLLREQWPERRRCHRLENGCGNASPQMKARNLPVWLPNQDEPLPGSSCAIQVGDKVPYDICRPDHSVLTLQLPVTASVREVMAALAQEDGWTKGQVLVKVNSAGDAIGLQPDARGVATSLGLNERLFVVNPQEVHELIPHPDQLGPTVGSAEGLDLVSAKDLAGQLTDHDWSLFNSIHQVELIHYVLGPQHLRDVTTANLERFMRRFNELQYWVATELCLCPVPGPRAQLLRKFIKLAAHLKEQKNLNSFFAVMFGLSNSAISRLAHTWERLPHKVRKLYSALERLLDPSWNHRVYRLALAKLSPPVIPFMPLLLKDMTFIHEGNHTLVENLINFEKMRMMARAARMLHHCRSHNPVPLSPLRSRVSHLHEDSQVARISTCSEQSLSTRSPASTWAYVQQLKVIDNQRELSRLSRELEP", "experiment": "Confirmatory qHTS for antagonist of cAMP-regulated guanine nucleotide exchange factor 3 (EPAC1) (AID 1645880; active = well fitted curve in the direction sought with a large enough effect; an effect the other way counts as inactive or inconclusive; also: nearly all actives have a fitted effect of over 55% in size; also: potency is read from the fitted curve at half-maximal effect)", "how_it_was_run": "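Released BODIPY-GDP fluoresces less than Rap1-bound BODIPY-GDP; the signal is followed at 480/540 nm at 5-min intervals over 30 min, after 5 min at room temperature. Reactions contain 100 nM EPAC1, 250 nM RAP1B-BODIPY-GDP and 50 uM GDP; results are normalized to ATA and DMSO.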"}, "[5]": {"biological_target": "Rap guanine nucleotide exchange factor 3 (Homo sapiens) (UniProt O95398)", "experiment": "Confirmatory qHTS for agonist of cAMP-regulated guanine nucleotide exchange factor 3 (EPAC1) (AID 1645881; active = well fitted curve in the direction sought with a large enough effect; an effect the other way counts as inactive or inconclusive;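 also: EPAC1 catalysed release of BODIPY-GDP from Rap1B seen as fluorescence loss; nearly all actives have a fitted effect of over 75% in size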)"}, "[6]": {"biological_target": "Rap guanine nucleotide exchange factor 4 (Homo sapiens) (UniProt Q8WZA2)", "sequence (Q8WZA2 whole entry, looked up)": "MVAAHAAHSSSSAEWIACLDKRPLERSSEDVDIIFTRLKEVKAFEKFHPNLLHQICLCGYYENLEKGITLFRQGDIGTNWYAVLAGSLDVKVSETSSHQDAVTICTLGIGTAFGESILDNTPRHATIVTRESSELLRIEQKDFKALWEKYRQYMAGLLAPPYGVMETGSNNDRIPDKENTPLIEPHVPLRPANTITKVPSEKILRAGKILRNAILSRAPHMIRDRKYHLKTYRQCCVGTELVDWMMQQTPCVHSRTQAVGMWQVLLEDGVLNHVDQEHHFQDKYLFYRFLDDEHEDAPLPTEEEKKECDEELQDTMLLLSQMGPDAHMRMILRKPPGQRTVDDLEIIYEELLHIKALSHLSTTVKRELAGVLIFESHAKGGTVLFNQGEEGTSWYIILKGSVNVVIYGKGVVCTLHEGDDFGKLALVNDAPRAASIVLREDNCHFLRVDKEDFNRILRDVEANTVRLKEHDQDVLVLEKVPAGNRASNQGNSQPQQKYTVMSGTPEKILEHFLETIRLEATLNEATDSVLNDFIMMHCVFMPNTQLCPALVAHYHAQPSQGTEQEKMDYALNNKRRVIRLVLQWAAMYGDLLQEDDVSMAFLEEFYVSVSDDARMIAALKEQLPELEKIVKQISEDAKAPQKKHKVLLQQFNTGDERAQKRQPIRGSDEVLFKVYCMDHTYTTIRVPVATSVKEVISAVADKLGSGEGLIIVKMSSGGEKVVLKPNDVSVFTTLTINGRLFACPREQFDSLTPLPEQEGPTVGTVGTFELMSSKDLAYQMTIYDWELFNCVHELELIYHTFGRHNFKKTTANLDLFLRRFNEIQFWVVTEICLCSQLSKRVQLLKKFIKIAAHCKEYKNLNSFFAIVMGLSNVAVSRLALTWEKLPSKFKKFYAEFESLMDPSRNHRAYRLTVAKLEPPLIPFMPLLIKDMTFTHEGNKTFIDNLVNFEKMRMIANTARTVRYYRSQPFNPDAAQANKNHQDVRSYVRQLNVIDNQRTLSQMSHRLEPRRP", "experiment": "Confirmatory qHTS for agonist of cAMP-regulated guanine nucleotide exchange factor 4 (EPAC2) (AID 1645884; active = well fitted curve in the direction sought with a large enough effect; an effect the other way counts as inactive or inconclusive;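 also: nucleotide exchange releases bodipy-GDP from Rap1 and this lowers its fluorescence; nearly all actives have a fitted effect of over 65% in size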)"}, "[7]": {"biological_target": "Rap guanine nucleotide exchange factor 4 (Homo sapiens) (UniProt Q8WZA2)", "experiment": "Confirmatory qHTS for antagonist of cAMP-regulated guanine nucleotide exchange factor 4 (EPAC2) (AID 1645885; active = well fitted curve in the direction sought with a large enough effect; an effect the other way counts as inactive or inconclusive; also: nearly all actives have a fitted effect of over 25% in size; also: potency is read from the fitted curve at half-maximal effect)"}, "[8]": {"biological_target": "Rap guanine nucleotide exchange factor 3 (Homo sapiens) (UniProt O95398)", "experiment": "Counterscreen qHTS for antagonist of cAMP-regulated guanine nucleotide exchange factor 3 (EPAC1) (AID 1645888; active = well fitted curve in the direction sought with a large enough effect; an effect the other way counts as inactive or inconclusive)", "how_it_was_run": "(§1)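 Rap1B-BODIPY-GDP 250 nM + GDP 50 uM; cpds 7-pt, final 9.74 nM–152 uM (activator mode) or from 7.32 nM upwards (inhibitor mode); RT; FI 480/540 nm at 5 and 30 min, then ± cAMP, reread.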"}, "[9]": {"biological_target": "Rap guanine nucleotide exchange factor 3 (Homo sapiens) (UniProt O95398)", "experiment": "Counterscreen qHTS for agonist of cAMP-regulated guanine nucleotide exchange factor 3 (EPAC1) (AID 1645889; active = well fitted curve in the direction sought with a large enough effect; an effect the other way counts as inactive or inconclusive)", "how_it_was_run": "as §1"}, "[10]": {"biological_target": "N-terminal Xaa-Pro-Lys N-methyltransferase 1 (Homo sapiens) (UniProt Q9BV86)", "sequence (Q9BV86 whole entry, looked up)": "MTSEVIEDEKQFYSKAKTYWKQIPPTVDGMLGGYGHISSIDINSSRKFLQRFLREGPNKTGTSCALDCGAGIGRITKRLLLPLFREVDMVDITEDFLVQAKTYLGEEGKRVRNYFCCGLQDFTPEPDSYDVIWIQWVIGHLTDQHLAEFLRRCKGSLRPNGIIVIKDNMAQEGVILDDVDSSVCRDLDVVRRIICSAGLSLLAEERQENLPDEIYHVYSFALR", "experiment": "Confirmatory qHTS for Inhibitors of N-terminal methyltransferase 1 (NTMT1): MTaseGlo Assay (AID 1645874; active = well fitted curve in the direction sought with a large enough effect; an effect the other way counts as inactive or inconclusive)", "how_it_was_run": "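SPKRIA peptide at 1 uM was methylated by 125 nM NTMT1 using 100 uM SAM over 30 min at room temperature, following a 15 min compound preincubation. Product SAH was detected luminescently.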"}, "[11]": {"biological_target": "Glutathione peroxidase 1 (Homo sapiens) (UniProt P07203)", "sequence (P07203 whole entry, looked up)": "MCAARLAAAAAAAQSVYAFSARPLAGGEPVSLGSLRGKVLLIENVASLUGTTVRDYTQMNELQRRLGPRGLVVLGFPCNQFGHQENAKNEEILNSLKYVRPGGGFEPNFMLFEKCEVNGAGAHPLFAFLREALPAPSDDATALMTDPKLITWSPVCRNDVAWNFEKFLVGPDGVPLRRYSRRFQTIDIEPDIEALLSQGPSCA", "experiment": "Primary qHTS Assay for Inhibitors of Recombinant Selenoprotein Glutathione Peroxidase 1 (GPX1) (AID 1845191; active = well fitted curve in the direction sought with a large enough effect; an effect the other way counts as inactive or inconclusive)", "how_it_was_run": "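NADPH consumption tracked by fluorescence at 340/450 nm between t=0 and t=15 min, room temperature. Final mix: 10 nM GPX1, 100 nM glutathione reductase, 1 mM GSH, 0.5 mM NADPH, 0.5 mM cumene hydroperoxide, 0.01% BSA; 30 min compound–enzyme preincubation.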"}}, "note": "Records with an inconclusive call do not appear. Values without a mark were called inactive. Calls of active or inactive are those of the source. Unless noted, calls follow the shape of the dose curve; as a rule, active = well fitted curve in the direction sought with a large enough effect in the repeat runs; inconclusive = weak or mixed curves; inactive = no such curve, though single readings can be large; an effect the other way counts as inactive or inconclusive."}
{"smiles": "Cc1ccc2c(c1)-c1c(c(C(=O)N3CCN(c4cc(C)ccc4C)CC3)nn1C)CS2", "values": [{"measurement": "Potency", "setting": "[1]", "value": "18.3 µM (active)"}, {"measurement": "Potency", "setting": "[2]", "value": "inactive"}, {"measurement": "Potency", "setting": "[3]", "value": "2.39 µM (active)"}, {"measurement": "Potency", "setting": "[4]", "value": "inactive"}, {"measurement": "Potency", "setting": "[5]", "value": "inactive"}, {"measurement": "Potency", "setting": "[6]", "value": "inactive"}, {"measurement": "Potency", "setting": "[7]", "value": "3.79 µM (active)"}, {"measurement": "Potency", "setting": "[8]", "value": "inactive"}, {"measurement": "Potency", "setting": "[9]", "value": "inactive"}]}
{"smiles": "O=C(Nc1cccc(Cl)c1)c1c(NC(=O)C(F)(F)F)sc2c1CCCC2", "values": [{"measurement": "Potency", "setting": "[2]", "value": "4.46 µM (active)"}, {"measurement": "Potency", "setting": "[3]", "value": "0.354 µM (active)"}, {"measurement": "Potency", "setting": "[10]", "value": "5.4 µM (active)"}, {"measurement": "Potency", "setting": "[4]", "value": "37.9 µM (active)"}, {"measurement": "Potency", "setting": "[5]", "value": "inactive"}, {"measurement": "Potency", "setting": "[6]", "value": "inactive"}, {"measurement": "Potency", "setting": "[7]", "value": "inactive"}, {"measurement": "Potency", "setting": "[8]", "value": "inactive"}]}
{"smiles": "COc1ccc(CCNC(=O)c2nc(SCc3ccccc3F)ncc2Cl)cc1OC", "values": [{"measurement": "Potency", "setting": "[2]", "value": "inactive"}, {"measurement": "Potency", "setting": "[3]", "value": "0.379 µM (active)"}]}
{"smiles": "COc1ccc(CCNC(=O)Cn2nc(C)c3c(C)n(-c4ccc(C)cc4)nc3c2=O)c(OC)c1", "values": [{"measurement": "Potency", "setting": "[2]", "value": "8.49 µM (active)"}, {"measurement": "Potency", "setting": "[3]", "value": "8.49 µM (active)"}, {"measurement": "Potency", "setting": "[4]", "value": "67.5 µM (active)"}, {"measurement": "Potency", "setting": "[5]", "value": "inactive"}, {"measurement": "Potency", "setting": "[6]", "value": "inactive"}, {"measurement": "outcome", "setting": "[7]", "value": "inactive [at 12.7 µM]"}, {"measurement": "Potency", "setting": "[8]", "value": "inactive"}, {"measurement": "Potency", "setting": "[9]", "value": "inactive"}]}
{"smiles": "N#C/C(=C/c1ccccc1Cl)c1nc2ccccc2c(=O)[nH]1", "values": [{"measurement": "Potency", "setting": "[2]", "value": "inactive"}, {"measurement": "Potency", "setting": "[3]", "value": "3.38 µM (active)"}]}
{"smiles": "COc1ccc2c(c1)CCc1sc(NC(=O)c3cccc(Br)c3)nc1-2", "values": [{"measurement": "Potency", "setting": "[2]", "value": "inactive"}, {"measurement": "Potency", "setting": "[3]", "value": "5.35 µM (active)"}]}
{"smiles": "COc1ccc(CCNc2nc(SCc3ccccc3Cl)nc3ccccc23)cc1OC", "values": [{"measurement": "Potency", "setting": "[2]", "value": "0.756 µM (active)"}, {"measurement": "Potency", "setting": "[3]", "value": "0.19 µM (active)"}]}
{"smiles": "CCOC(=O)c1ccc(NC(=O)CCn2c(=O)c3cccn3c3cccnc32)cc1", "values": [{"measurement": "Potency", "setting": "[2]", "value": "inactive"}, {"measurement": "Potency", "setting": "[3]", "value": "10.7 µM (active)"}]}
{"smiles": "CC1(C)C(/C=C/C=C/C=C/C=C2/N(CCCCS(=O)(=O)O)c3ccc4ccccc4c3C2(C)C)=[N+](CCCCS(=O)(=O)[O-])c2ccc3ccccc3c21", "values": [{"measurement": "Potency", "setting": "[2]", "value": "26.8 µM (active)"}, {"measurement": "Potency", "setting": "[3]", "value": "13.5 µM (active)"}, {"measurement": "Potency", "setting": "[11]", "value": "inactive"}]}
{"smiles": "CC(C)OCc1cc(CN2CCN(c3cccc(C(F)(F)F)c3)CC2)c(O)c2ncccc12", "values": [{"measurement": "Potency", "setting": "[2]", "value": "inactive"}, {"measurement": "Potency", "setting": "[3]", "value": "12 µM (active)"}]}
{"smiles": "COc1ccc(-c2noc(CCCC(=O)Nc3cccc(Cl)c3C)n2)cc1", "values": [{"measurement": "Potency", "setting": "[2]", "value": "inactive"}, {"measurement": "Potency", "setting": "[3]", "value": "3.79 µM (active)"}]}
{"smiles": "CCc1ccc(CNC(=O)C2CCCN(c3nnc(C)c4c(C)n(-c5ccc(OC)cc5)nc34)C2)cc1", "note": "(configuration not stated)", "values": [{"measurement": "Potency", "setting": "[2]", "value": "7.56 µM (active)"}, {"measurement": "Potency", "setting": "[3]", "value": "1.69 µM (active)"}]}
{"smiles": "Cc1cc(-c2nc(CN3CCC(C(=O)NCCCN4C[C@H](C)C[C@H](C)C4)CC3)co2)ccc1F", "values": [{"measurement": "Potency", "setting": "[2]", "value": "0.952 µM (active)"}, {"measurement": "Potency", "setting": "[3]", "value": "inactive"}, {"measurement": "Potency", "setting": "[11]", "value": "inactive"}]}
